TcdB GH inh: TcdB glycohydrolase inhibition | P18177 | TcdB glycohydrolase enzymatic assay, plate reader | inhibition, % at 9.99 µM | 350,000 compounds, 0.24% hits | AID 652162; in the data active = inhibition above about 10%
PrPC TRFRET: reduces human prion protein on the cell surface. P04156. cell surface PrPC, TR-FRET read-out. inhibition, % at 13.8 µM. 370,000 compounds, 0.43% hits; in the data active = inhibition above about 24%; note: 0% = median of the test wells and 100% = reference compound wells
VHR inh abs: inhibitors of human VHR1 phosphatase (DUSP3); P51452; recombinant VHR phosphatase, pNPP absorbance; inhibition, % at 13.3 µM; 290,000 compounds, 0.52% hits; AID 1654; in the data active = inhibition above about 50%
PrPC confirm: confirmation of inhibitors of cell surface human prion protein; shares compounds with PrPC TRFRET; cell surface PrPC level, TR-FRET; inhibition, % at 13.8 µM; 1,500 compounds, 65% hits; in the data active = inhibition above about 25%
LD9 tox: counter-screen for PrPc inhibitors: cytotoxicity in LD9 cells | luminescence viability | AID 743201 | 1,500 compounds, 29% hits | inhibition, % at 13.8 µM | shares compounds with PrPC TRFRET; in the data active = inhibition above about 9.5%
* hit, by the source's call. Shown are actives, neighbours in structure and some others; about 0.82% of the full set was active somewhere.

Screening CCS(=O)(=O)c1ncc(Cl)c(C(=O)Nc2ccc(C)cc2)n1 returned TcdB GH inh 1.3, PrPC TRFRET 41.9*, VHR inh abs -17.9, PrPC confirm 44.3* and LD9 tox 84.8*.
NC(=O)CSc1nc2sc3c(c2c2ncnn12)CCCC3 was read as PrPC TRFRET 47.2*, VHR inh abs 0.2, PrPC confirm 47.4* and LD9 tox -4.2.
`O=[N+]([O-])c1ccc2nc(-c3ccncc3)[nH]c2c1` gave TcdB GH inh 1.6, PrPC TRFRET -15.1 and VHR inh abs 22.4.
For COc1ccc2c(=O)cc(C(=O)O)oc2c1 the results were TcdB GH inh -0.3, PrPC TRFRET 3.6 and VHR inh abs -2.7.
COc1cc(NCCCC(C)N)c2ncccc2c1 (configuration not stated) was read as PrPC TRFRET -51.5.
`Cc1c(Br)c(=O)oc2cc(OCC(=O)N3C[C@H]4C[C@@H](C3)c3cccc(=O)n3C4)ccc12` gave TcdB GH inh 0.3, PrPC TRFRET 37.8*, VHR inh abs 8.4, PrPC confirm 54.6* and LD9 tox -3.1.
For O=C(C1CCOCC1)N1CC(=O)N2[C@@H](CO)[C@H](c3ccc(/C=C/c4ccccc4)cc3)[C@@H]2C1 the results were TcdB GH inh 0.7.
Screening O=C(COc1nsnc1N1CCOCC1)Nc1ccc(Cl)cc1 returned TcdB GH inh 0.9, PrPC TRFRET 25.6*, VHR inh abs 34.8, PrPC confirm 8.3 and LD9 tox -2.8.
For C/C=C/c1ccc([C@H]2[C@H](CO)N3C(=O)CN(C(=O)c4cccc(F)c4)C[C@@H]23)cc1 the results were TcdB GH inh -4.1.
Screening S=C(Nc1ccccc1)Nc1nccs1 returned TcdB GH inh 1.7, PrPC TRFRET 11.2 and VHR inh abs 1.1.
Cn1cc(CNC(=O)c2cc(-c3ccccc3)nc3ccc(Br)cc23)cn1 was read as PrPC TRFRET -1.2 and VHR inh abs 39.0.
Cc1nnc(SCC(=O)Nc2ccc(C(N)=O)cc2)n1-c1ccccc1 was read as TcdB GH inh 2.0, PrPC TRFRET -0.2 and VHR inh abs 40.9.
`CN(C)/C=C(\C#N)C(=O)Nc1ccccc1` gave TcdB GH inh 0.3, PrPC TRFRET 0.6 and VHR inh abs 9.4.
CCc1cc2cccc(C)c2nc1SCC(=O)NNC(=O)c1ccco1 was read as PrPC TRFRET 70.7*, VHR inh abs 5.4, PrPC confirm 98.1* and LD9 tox -3.0.
Screening CN1C2CCC1CC(=NO)C2 returned TcdB GH inh 1.0, PrPC TRFRET 83.9*, VHR inh abs 25.6, PrPC confirm 4.9 and LD9 tox 0.2.
Screening COc1cccc(-c2ccc([C@@H]3[C@@H](CO)N4C(=O)CN(C(=O)C5CCC5)C[C@@H]34)cc2)c1 returned TcdB GH inh 3.9.
COc1ccc(Cn2c(-c3ccc(OC)cc3)nc3c(c(=O)c4ccccc4n3C)c2=O)cc1 was read as VHR inh abs 37.3.
COc1cccc(NC(=O)N[C@@H]2C=C[C@H](CC(=O)Nc3ccccc3)O[C@@H]2CO)c1 was read as TcdB GH inh 1.5.
`CC1CCCN(C(=S)Nc2ccc(Nc3ccccc3)cc2)C1` (configuration not stated) gave TcdB GH inh 0.8, PrPC TRFRET 1.4 and VHR inh abs 21.9.
Screening COc1ccc(S(=O)(=O)N(C)C[C@@H]2Oc3ccc(NS(=O)(=O)c4cccs4)cc3CC(=O)N([C@H](C)CO)C[C@@H]2C)cc1 returned TcdB GH inh -1.0.
Cc1cccc2cc(C#N)c(SCC(=O)N3CC(=O)Nc4ccccc43)nc12 was read as PrPC TRFRET 29.0*, VHR inh abs 3.3, PrPC confirm 70.5* and LD9 tox 15.6*.
`CC(=O)Nc1sc2c(c1-c1nc3ccccc3s1)CN(C(C)C)C2` gave PrPC TRFRET 10.7.
Screening COc1ccc(C(C(=O)NC2CCCC2)N(C(=O)c2snc(-c3ccc(F)cc3)c2N)c2ccc(OC)cc2)cc1 (configuration not stated) returned PrPC TRFRET 46.3*, VHR inh abs 21.4, PrPC confirm 59.5* and LD9 tox 0.4.
O=C(c1ccc(F)cc1)N1C[C@H]2[C@@H](c3ccccc31)[C@H](CO)N2C(=O)c1ccc(F)cc1 was read as TcdB GH inh -0.9.
`CCn1c(SCC(N)=O)nc2sc3c(c2c1=O)CCCC3` gave PrPC TRFRET 24.1 and VHR inh abs -23.4.
Screening O=C(Nc1nnc(CC(c2ccccc2)c2ccccc2)s1)c1ccco1 returned PrPC TRFRET 40.4*, VHR inh abs 26.9, PrPC confirm 42.1* and LD9 tox -6.8.
Cc1ccc(C(C)C)c(OCc2ccc(C(=O)N/N=C/c3ccc(O)cc3O)cc2)c1 was read as TcdB GH inh -0.5, PrPC TRFRET 38.1*, VHR inh abs -5.4, PrPC confirm 43.4* and LD9 tox 17.4*.
COc1ccc(CN(C)C[C@H]2OCCCC[C@H](C)Oc3ccc(NC(=O)NC(C)C)cc3C(=O)N([C@H](C)CO)C[C@@H]2C)cc1 was read as TcdB GH inh 1.6.
For CCC(=O)N(C)C[C@H]1Oc2cc(/C=C/c3ccccc3)ccc2S(=O)(=O)N([C@@H](C)CO)C[C@@H]1C the results were TcdB GH inh 5.5.
Screening Cc1ccc(S(=O)(=O)N(C)C[C@@H]2Oc3ccc(NC(=O)NC4CCCCC4)cc3CC(=O)N([C@@H](C)CO)C[C@H]2C)cc1 returned TcdB GH inh 1.7.
Cc1cc2cc(CNC(=O)C3CCCC3)ccc2n1C was read as TcdB GH inh -0.7, PrPC TRFRET 44.3*, VHR inh abs 22.0, PrPC confirm 4.7 and LD9 tox -2.9.
O=C1C(=O)c2cccnc2-c2ncccc21 was read as TcdB GH inh -3.3, PrPC TRFRET 30.8*, PrPC confirm 61.9* and LD9 tox 98.7*.
`COc1ccc(C2C(C#N)=C(N)OC(C(C)(C)C)=C2C#N)cc1OC` (configuration not stated) gave PrPC TRFRET 0.0 and VHR inh abs 8.1.
Cc1noc(C)c1NC(=O)N(C)C[C@@H]1Oc2ccc(NC(=O)CCN3CCOCC3)cc2C(=O)N([C@@H](C)CO)C[C@H]1C was read as TcdB GH inh -2.3.
For O=C(COc1ccc2c3c(c(=O)oc2c1)CCCC3)N1C[C@H]2C[C@@H](C1)c1cccc(=O)n1C2 the results were TcdB GH inh 5.9, PrPC TRFRET 1.6 and VHR inh abs 49.1.
For O=C(NCc1ccccc1)c1nc(S(=O)(=O)Cc2ccccc2)ncc1Cl the results were TcdB GH inh 3.8, PrPC TRFRET 5.0 and VHR inh abs 5.5.
`O=c1[nH]c2ccccc2n1C1=CCCC1` gave PrPC TRFRET -0.1 and VHR inh abs 13.9.
